Holding throughout (assay type): functional
Assay [1] deals with Plasmodium falciparum. Put plainly: GSK_TCMDC: Inhibition of Plasmodium falciparum 3D7 in whole red blood cells, using parasite LDH activity as an index of growth. Test compounds present at 2uM.
In assay [2] the test system is Plasmodium falciparum. Put plainly: GSK_TCMDC: Inhibition of Plasmodium falciparum Dd2 in whole red blood cells, using parasite LDH activity as an index of growth. Test compounds present at 2uM.
The subject of a further assay is HepG2. Put plainly: GSK_TCMDC: Percent inhibition of human HepG2 cell line. Test compounds present at 10uM.

Usually Inhibition stands for the percentage by which the read-out fell short of the control. A lower Inhibition goes with a response near the control. `Cc1cc(C2CCN(CCCCNC(=O)c3ccc(NC(=O)c4ccc(Cl)cc4)cc3)CC2)c(C)cc1OCCN(C)C`: the Inhibition in the assay with Plasmodium falciparum [1] is 100%; in the assay on Plasmodium falciparum [2], 77%; in the assay with HepG2, 18%.

Turning to `Cl.O=C(C(=O)c1ccc(Nc2ccnc3cc(-c4ccccn4)ccc23)cc1)c1ccccc1`, the Inhibition in the assay on Plasmodium falciparum [1] was found to be 93%; in the assay on Plasmodium falciparum [2], 34%; in the assay with HepG2, 22%.

As for `CC(C)CN1CCC(COc2ccc3ncn(-c4cc(O[C@H](C)c5ccccc5C(F)(F)F)c(C(N)=O)s4)c3c2)CC1`, the Inhibition stood at 97% in the assay on Plasmodium falciparum [1], 86% in the assay on Plasmodium falciparum [2] and 46% in the assay on HepG2.

On to `CCn1c(Cc2ccccc2)nnc1SCC(=O)N1c2ccccc2Sc2ccccc21`, for which the Inhibition in the assay with Plasmodium falciparum [1] turned out to be 99%; with Plasmodium falciparum [2], 96%; in the assay with HepG2, 0%.

For the molecule `Cc1cc(-c2ccc(CNC3CCN(C)CC3)cc2)ccc1S(=O)(=O)NCc1ccccc1.O=C(O)C(F)(F)F`, the Inhibition with Plasmodium falciparum [1] is 100%; in the assay on Plasmodium falciparum [2], 97%; in the assay on HepG2 it was 52%.

In the case of `c1ccc2oc(-c3cc4ccncc4cc3OC3CCNCC3)cc2c1`, the values for the Inhibition with Plasmodium falciparum [1], in the assay with Plasmodium falciparum [2] and with HepG2 were 100%, 96% and 11%, respectively.

With `CN(C)CCN(C)Cc1nc(-c2ccc3c(Nc4ccc(Oc5ccccc5)cc4)ccnc3c2)cs1`, the Inhibition was found to be 100% in the assay with Plasmodium falciparum [1], 100% in the assay on Plasmodium falciparum [2] and 27% in the assay with HepG2.

Turning to `Cc1cc(N[C@@H](Cc2ccccc2)C(=O)NCCOc2ccccc2)nc(Nc2ccccc2)n1.O=C(O)C(F)(F)F`, the Inhibition with Plasmodium falciparum [1] was found to be 100%; in the assay on Plasmodium falciparum [2], 63%; with HepG2, 2%.

In the case of `Br.CC(C)(C)c1ccc(OCCCON2C(=N)N=C(N)NC2(C)C)c(C(C)(C)C)c1`, the Inhibition turned out to be 93% in the assay with Plasmodium falciparum [1], 97% with Plasmodium falciparum [2] and 64% with HepG2.

With `Cn1nc(C(F)(F)F)c(-c2ccc(F)cc2)c1NC(=O)Nc1ccc(F)cc1F`, the Inhibition with Plasmodium falciparum [1] is given as 100%; in the assay with Plasmodium falciparum [2], 98%; in the assay with HepG2 it was 11%.

The values are drawn from ChEMBL document CHEMBL1157539, “Thousands of chemical starting points for antimalarial lead identification” (Nature, 2010).
